# Most compounds without a hit are left out; they make up all but 19% or so of the library.
# KB-3-1 tox: kills parental KB-3-1 adenocarcinoma cells | KB-3-1 viability, CellTiter-Glo ATP luminescence, 72 h | Potency, µM (titrated, usually from 46.1 µM), hits mostly cytotoxic | hit rate 1.4% among 400,000 | AID 1347075; also: nearly all actives have a fitted effect of over 60% in size
#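 Luminescent ATP read-out (CellTiter-Glo) measures survival of drug-naive KB-3-1 cells after 72 h compound exposure at 37 °C. Titration series was screened from lowest to highest concentration, with DMSO vehicle plates as background controls.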
# HT1080 IDH1KD tx: toxicity to HT-1080 IDH1 knockdown cells (counter line); hit rate 2% among 360,000; AID 686971; Potency, µM (top dose mostly 46.1 µM), without a hit: top-dose activity, negative = toxicity, actives largely listed as cytotoxic; HT-1080 IDH1 knockdown viability, ATP luminescence, 48 h;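 also: 0% = DMSO wells and -100% = cell-free medium wells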
#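 Assay cells: HT-1080 with IDH1 knockdown, 750 per well, RPMI/5% FBS. Exposure: 48 h at 37 °C following 2 h pre-incubation. Read: CellTiter-Glo luminescence; fitted concentration-response, curve class assigned.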
# HT1080NT lethal: kills 2HG-producing HT-1080-NT fibrosarcoma cells; Potency, µM (series often up to 46.1 µM), without a hit: at the top dose activity, negative = less viability, hits mostly cytotoxic; HT-1080-NT fibrosarcoma viability, CellTiter-Glo ATP luminescence, 48 h; hit rate 1.6% among 360,000;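 also: NT is the 2HG producing partner of a matched IDH1 knockdown line; 0% = DMSO-treated cells and -100% = media-only wells without cells; nearly all actives have a fitted effect of over 55% in size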
#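 Toxicity toward the 2HG-producing NT line was scored as %Activity, normalised to DMSO and no-cell wells, from CellTiter-Glo luminescence after 48 hours' treatment.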
# KB-V1 MDR tox: KB-V1 MDR subline cytotoxicity | KB-V1 MDR cells viability, CellTiter-Glo, 72 h | Potency, µM (top dose mostly 46.1 µM), actives largely listed as cytotoxic | hit rate 3.4% among 400,000 | AID 1347076; also: nearly all actives have a fitted effect of over 60% in size
#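 KB-V1 MDR subline cells in DMEM (phenol-red free, 10% FBS) exposed to compounds in qHTS concentration series for 72 h at 37 degrees C. Viability read by CellTiter-Glo luminescence; concentration-effect curves fitted after normalization and correction.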
# TDP1 cell CPT: DT40-hTDP1 cell growth loss with CPT. chicken DT40 Tdp1-/-;hTDP1 cells + 20 nM CPT, ATP luminescence, 48 h. Potency, µM (highest dose often 46.2 µM), for inactives: top-dose activity change, negative = growth inhibition, actives largely listed as inhibitors. hit rate 12% among 420,000; also: nearly all actives have a fitted effect of over 55% in size
#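 Chicken DT40 Tdp1-/- cells complemented with human TDP1, 400 cells/well, exposed to compounds plus 20 nM camptothecin for at least 48 h at 37 C; viability read as ATP content by CellTiter-Glo luminescence.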
# DT40 TDP1 no CPT: qHTS for Inhibitors of human tyrosyl-DNA phosphodiesterase 1 (TDP1): qHTS in cells in absence of CPT. DT40 Tdp1-/- hTDP1 cells, no CPT, ATP luminescence, 48 h. Potency, µM (top dose mostly 46.2 µM), for inactives: at the highest dose activity change, negative = growth inhibition, most hits filed as inhibitors. hit rate 15% among 420,000. AID 686978, 2013; also: nearly all actives have a fitted effect of over 55% in size
#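 A cellular qHTS used chicken DT40 cells lacking endogenous Tdp1 but carrying stably transfected human TDP1. Compounds were applied without camptothecin, and cell growth kinetics were judged by ATP-dependent luminescence after ≥48 hr.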
# * = called active by the depositor; i = inactive; ? = inconclusive; nt = no result given; [ ] = dose if it differs, or a comment. Calls follow the shape of the dose curve; as a rule, active = well fitted curve in the direction sought with a large enough effect; inconclusive = small, poorly fitted or top-dose-only effect, or another doubt; inactive = no such curve, though single readings can be large; an effect the other way counts as inactive or inconclusive. Unless noted, % is scaled to controls: 0 for no effect and ±100 for the full control effect; potency is read from the fitted curve at half-maximal effect.
SMILES,KB-3-1 tox,HT1080 IDH1KD tx,HT1080NT lethal,KB-V1 MDR tox,TDP1 cell CPT,DT40 TDP1 no CPT
CCCOc1ccc(C2c3c(-c4ccccc4O)n[nH]c3C(=O)N2CCCOCC)cc1OCC (centres undefined),i,nt,nt,?,23µM*,?
O=C(COC(=O)Cc1cccs1)NCC(=O)Nc1ccc(F)cc1,?,-1%,4%,i,11%,3%
Cc1ccccc1C(=O)N1CCN(c2ccc(NC(=O)c3ccc([N+](=O)[O-])o3)cc2)CC1,5.8µM*,2.6µM*,1.3µM*,?,5.2µM*,2.3µM*
COc1ccc(C(=O)c2cnc3ccc(C)cc3c2S(=O)(=O)c2ccccc2)cc1,i,nt,nt,?,16µM*,18µM*
O=C(OCC(=O)N(CCc1ccccc1)Cc1ccccc1)c1ccccc1NCCO,i,-16%,-20%,i,?,?
COc1cc2c(cc1O)-c1ccccc1CN(C)C2,nt,nt,nt,nt,19%[9.04 µM],3%[9.04 µM]
CC(=O)N1CCN(C(=O)CCc2cc(C(C)(C)C)c(O)c(C(C)(C)C)c2)CC1,i,15%,-7%,?,-26%,-24%
Cc1ccc(C)c(N2CCN(C(=O)C3CCN(c4nc(-c5ccc(C(C)C)cc5)no4)CC3)CC2)c1,nt,nt,nt,nt,?,10µM*
COc1ccccc1Oc1ccc(S(=O)(=O)NCc2ccccn2)cc1,?,-29%,-7%,?,?,14µM*
Cc1nn(-c2ccccc2)c(C)c1C(=O)OCc1ccc(C#N)cc1,i,-2%,0%,i,?,?
CCc1ccccc1NC(=S)N(CCN1CCOCC1)Cc1ccccc1F,?,-5%,-4%,?,?,?
COc1ccc(CCNC(=O)CCNC(=O)N2CC(=O)Nc3ccccc32)cc1OC,i,-1%,2%,i,-12%,36%
C(=N\Nc1ccccn1)/c1cccnc1,i,4%,9%,i,4%,0%
CCCNCC1C(Oc2ccc(Cl)cc2Cl)C(=O)N1c1cccc(C)c1C (centres undefined),i,?,?,?,?,18µM*
NC(=O)c1nsc(C(=O)N(c2ccc(F)cc2)C(C(=O)NCC2CCCO2)c2c[nH]c3ccccc23)c1N (centres undefined),i,-23%,-8%,i,?,?
COc1cccc(-c2nn(-c3ccc(C)cc3)cc2C(=O)NCC2CCCO2)c1 (centres undefined),?,-17%,-5%,?,?,?
O=C1C2CC=CCC2C(=O)N1c1ccc(NCCc2ccccc2F)c([N+](=O)[O-])c1 (centres undefined),i,0%,-2%,?,?,?
COc1cccc(CNC(=O)C2CCN(c3nc4ccc(Cl)cc4[nH]3)CC2)c1,i,nt,nt,i,21µM*,?
CCN(C)C1CN(Cc2cn(Cc3ccc(C)cc3)nn2)S(=O)(=O)C1 (centres undefined),i,8%,3%,i,0%,-18%
N#Cc1ccc(NC(=O)COC(=O)c2cccc(S(=O)(=O)N3CCCC3)c2)cc1,i,0%,-10%,i,-10%,?
COCCn1c(SCC(=O)c2ccccc2)nc2c(c1=O)SC(C)C2 (centres undefined),i,-10%,-11%,?,23µM*,?
COc1ccc(C(=O)N2CCC[C@@]3(CCN(C)C3)C2)cc1,nt,nt,nt,nt,-7%,-18%
COC(=O)c1ccc2c(=O)n(Cc3ccc(C(=O)NCCCN4CCC(C)CC4)cc3)c(=S)[nH]c2c1,i,?,?,?,21µM*,16µM*
CCOC(=O)Nc1ccc2nc(-c3cscn3)[nH]c2c1,2.6µM*,26µM*,?,3.7µM*,6.5µM*,5.8µM*
Clc1ccc(Cn2ncc3c(N4CCCCC4)ncnc32)cc1,i,-11%,-7%,?,16µM*,21µM*
